The results in this text go back to ChEMBL document CHEMBL1961873, “Compounds: GSK PKIS; Assays: Nanosyn kinase panel” (2012).

Structures are written as SMILES. Where “and” joins values, the source holds several entries; their conditions need not be identical. Equal values may be shown once.

The target of experiment [1] is Tyrosine-protein kinase CSK (Homo sapiens) (UniProt P41240). The note with it: at 1 µM.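 Also: each value is an averaged inhibition reading.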
Experiment [2] concerns the target T1, Discoidin domain-containing receptor 2 (Homo sapiens) (UniProt Q16832).
T1 sequence (whole entry): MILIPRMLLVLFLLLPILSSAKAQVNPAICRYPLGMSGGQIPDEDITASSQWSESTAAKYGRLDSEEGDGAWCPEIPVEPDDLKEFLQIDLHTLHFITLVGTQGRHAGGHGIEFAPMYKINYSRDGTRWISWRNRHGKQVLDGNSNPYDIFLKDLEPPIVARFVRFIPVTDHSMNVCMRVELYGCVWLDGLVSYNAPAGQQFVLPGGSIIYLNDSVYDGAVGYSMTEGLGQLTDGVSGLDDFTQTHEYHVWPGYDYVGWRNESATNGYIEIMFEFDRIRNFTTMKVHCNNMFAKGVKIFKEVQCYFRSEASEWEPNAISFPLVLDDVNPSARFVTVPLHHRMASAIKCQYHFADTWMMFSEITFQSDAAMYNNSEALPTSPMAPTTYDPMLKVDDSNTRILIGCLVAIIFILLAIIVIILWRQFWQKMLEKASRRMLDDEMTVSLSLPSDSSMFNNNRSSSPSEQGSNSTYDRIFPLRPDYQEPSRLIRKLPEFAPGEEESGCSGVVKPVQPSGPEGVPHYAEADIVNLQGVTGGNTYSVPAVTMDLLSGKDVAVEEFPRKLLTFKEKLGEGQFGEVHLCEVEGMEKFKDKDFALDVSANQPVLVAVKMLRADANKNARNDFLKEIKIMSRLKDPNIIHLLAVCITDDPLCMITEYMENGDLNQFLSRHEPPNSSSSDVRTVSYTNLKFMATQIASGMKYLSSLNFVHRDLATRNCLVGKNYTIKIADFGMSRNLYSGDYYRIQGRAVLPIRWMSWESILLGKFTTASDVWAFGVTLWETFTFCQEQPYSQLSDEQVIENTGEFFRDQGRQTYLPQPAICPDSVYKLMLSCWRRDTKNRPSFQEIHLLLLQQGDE
The note with it: at 0.1 µM.

Experiment [3] concerns the target T1, Discoidin domain-containing receptor 2 (Homo sapiens). The note with it: at 1 µM.
Experiment [4] addresses Epidermal growth factor receptor (Homo sapiens) (UniProt P00533). As to conditions: at 0.1 µM.
The target is the same in experiment [5]. As to conditions: at 1 µM.
Experiment [6] deals with Epidermal growth factor receptor (Homo sapiens), P00533 [L858R]. The note with it: at 0.1 µM.
Experiment [7] has the same test system. The note with it: at 1 µM.
The subject of experiment [8] is Epidermal growth factor receptor (Homo sapiens), P00533 [L861Q]. As to conditions: at 0.1 µM.
The test system is the same in experiment [9]. The note with it: at 1 µM.
Experiment [10] relates to Epidermal growth factor receptor (Homo sapiens), P00533 [T790M]. As to conditions: at 0.1 µM.
Experiment [11] has the same test system. The note with it: at 1 µM.
Experiment [12] deals with Epidermal growth factor receptor (Homo sapiens), P00533 [L858R,T790M]. The note with it: at 0.1 µM.
Experiment [13] has the same test system. As to conditions: at 1 µM.
Experiment [14] deals with Ephrin type-A receptor 2 (Homo sapiens) (UniProt P29317). The note with it: at 0.1 µM.
Chain of Ephrin type-A receptor 2 (Homo sapiens) (P29317 whole entry): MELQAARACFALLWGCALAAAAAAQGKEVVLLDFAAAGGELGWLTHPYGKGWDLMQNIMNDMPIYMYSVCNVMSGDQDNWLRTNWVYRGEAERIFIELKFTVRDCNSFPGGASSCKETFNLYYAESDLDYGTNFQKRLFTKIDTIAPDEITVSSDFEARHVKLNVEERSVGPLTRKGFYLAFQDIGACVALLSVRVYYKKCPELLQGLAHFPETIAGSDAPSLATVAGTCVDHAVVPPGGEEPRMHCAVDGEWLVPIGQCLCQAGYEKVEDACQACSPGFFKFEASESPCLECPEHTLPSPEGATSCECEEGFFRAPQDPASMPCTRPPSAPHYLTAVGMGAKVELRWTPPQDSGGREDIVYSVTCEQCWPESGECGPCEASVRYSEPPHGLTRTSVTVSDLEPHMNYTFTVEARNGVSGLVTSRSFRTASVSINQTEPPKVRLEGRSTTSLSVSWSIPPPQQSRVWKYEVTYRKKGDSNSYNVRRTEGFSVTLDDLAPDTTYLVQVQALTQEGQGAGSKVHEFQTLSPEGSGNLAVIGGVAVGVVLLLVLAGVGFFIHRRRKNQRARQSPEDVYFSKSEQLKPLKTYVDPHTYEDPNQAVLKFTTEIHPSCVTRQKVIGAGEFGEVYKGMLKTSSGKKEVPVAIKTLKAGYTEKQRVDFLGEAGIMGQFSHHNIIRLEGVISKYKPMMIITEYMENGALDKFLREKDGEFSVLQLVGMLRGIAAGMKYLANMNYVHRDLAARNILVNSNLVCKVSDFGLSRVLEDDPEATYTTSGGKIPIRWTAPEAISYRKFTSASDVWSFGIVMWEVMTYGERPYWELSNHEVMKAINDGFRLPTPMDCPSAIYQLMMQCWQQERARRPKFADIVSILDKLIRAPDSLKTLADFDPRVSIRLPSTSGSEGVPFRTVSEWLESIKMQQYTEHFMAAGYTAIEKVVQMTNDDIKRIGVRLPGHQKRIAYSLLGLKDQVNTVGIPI
Experiment [15] has the same target. The note with it: at 1 µM.
Experiment [16] addresses T2, Ephrin type-A receptor 3 (Homo sapiens) (UniProt P29320).
T2 sequence (whole entry): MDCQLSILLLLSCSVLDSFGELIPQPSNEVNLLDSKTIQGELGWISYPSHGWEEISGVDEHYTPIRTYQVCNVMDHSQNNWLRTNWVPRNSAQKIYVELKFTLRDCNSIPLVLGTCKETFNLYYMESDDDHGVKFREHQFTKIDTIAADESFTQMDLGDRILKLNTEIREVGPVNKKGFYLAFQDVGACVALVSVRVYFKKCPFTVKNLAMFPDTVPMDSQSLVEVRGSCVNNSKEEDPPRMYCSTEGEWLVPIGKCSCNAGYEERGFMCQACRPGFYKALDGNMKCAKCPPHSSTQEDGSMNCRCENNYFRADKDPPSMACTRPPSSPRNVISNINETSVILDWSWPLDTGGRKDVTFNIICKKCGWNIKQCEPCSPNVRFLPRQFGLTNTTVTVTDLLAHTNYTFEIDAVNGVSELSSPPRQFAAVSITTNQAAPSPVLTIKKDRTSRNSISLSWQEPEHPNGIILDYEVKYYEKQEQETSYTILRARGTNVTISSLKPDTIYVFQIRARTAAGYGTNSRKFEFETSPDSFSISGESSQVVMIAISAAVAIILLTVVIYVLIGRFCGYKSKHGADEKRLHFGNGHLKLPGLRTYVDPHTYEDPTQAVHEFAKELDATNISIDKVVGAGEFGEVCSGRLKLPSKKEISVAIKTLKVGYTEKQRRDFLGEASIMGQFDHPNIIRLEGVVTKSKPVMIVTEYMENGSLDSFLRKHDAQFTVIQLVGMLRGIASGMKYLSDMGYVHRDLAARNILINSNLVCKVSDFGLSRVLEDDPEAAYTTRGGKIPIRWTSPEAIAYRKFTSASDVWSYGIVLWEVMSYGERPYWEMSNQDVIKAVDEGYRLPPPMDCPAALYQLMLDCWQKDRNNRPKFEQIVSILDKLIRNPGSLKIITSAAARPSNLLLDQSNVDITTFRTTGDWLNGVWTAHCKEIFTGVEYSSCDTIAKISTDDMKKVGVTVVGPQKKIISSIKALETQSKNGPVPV
The note with it: at 0.1 µM.

The target in experiment [17] is T2, Ephrin type-A receptor 3 (Homo sapiens). As to conditions: at 1 µM.
In experiment [18] the target is Ephrin type-A receptor 4 (Homo sapiens) (UniProt P54764). As to conditions: at 0.1 µM.
Chain of Ephrin type-A receptor 4 (Homo sapiens) (P54764 whole entry): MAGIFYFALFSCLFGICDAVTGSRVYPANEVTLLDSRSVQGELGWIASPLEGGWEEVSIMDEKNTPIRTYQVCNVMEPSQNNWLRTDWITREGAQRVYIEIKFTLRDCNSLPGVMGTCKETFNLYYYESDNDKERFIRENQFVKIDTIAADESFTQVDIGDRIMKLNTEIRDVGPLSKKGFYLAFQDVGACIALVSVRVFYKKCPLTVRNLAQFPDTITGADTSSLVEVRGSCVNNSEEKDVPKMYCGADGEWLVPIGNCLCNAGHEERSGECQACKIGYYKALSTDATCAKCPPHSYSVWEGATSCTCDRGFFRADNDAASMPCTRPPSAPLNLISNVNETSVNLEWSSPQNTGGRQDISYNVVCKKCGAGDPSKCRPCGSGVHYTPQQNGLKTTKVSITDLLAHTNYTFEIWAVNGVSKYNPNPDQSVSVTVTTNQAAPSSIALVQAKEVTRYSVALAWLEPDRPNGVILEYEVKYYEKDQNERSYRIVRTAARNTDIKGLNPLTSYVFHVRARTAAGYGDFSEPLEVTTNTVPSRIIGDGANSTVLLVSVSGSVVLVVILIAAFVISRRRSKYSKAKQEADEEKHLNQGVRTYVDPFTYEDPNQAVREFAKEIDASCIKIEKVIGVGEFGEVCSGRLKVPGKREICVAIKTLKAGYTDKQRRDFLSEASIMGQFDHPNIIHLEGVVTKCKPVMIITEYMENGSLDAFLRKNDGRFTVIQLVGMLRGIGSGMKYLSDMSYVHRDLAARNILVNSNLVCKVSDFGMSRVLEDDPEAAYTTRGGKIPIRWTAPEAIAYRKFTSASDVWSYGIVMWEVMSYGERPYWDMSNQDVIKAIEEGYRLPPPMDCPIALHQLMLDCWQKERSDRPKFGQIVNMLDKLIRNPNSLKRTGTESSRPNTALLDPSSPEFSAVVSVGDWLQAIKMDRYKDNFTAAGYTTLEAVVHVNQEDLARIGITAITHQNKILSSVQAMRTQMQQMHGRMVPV
Experiment [19] has the same target. As to conditions: at 1 µM.
In experiment [20] the target is T3, Ephrin type-B receptor 2 (Homo sapiens) (UniProt P29323).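 Also: reported as mean inhibition of EPHB2, from the GSK PKIS dataset.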
T3 sequence (whole entry): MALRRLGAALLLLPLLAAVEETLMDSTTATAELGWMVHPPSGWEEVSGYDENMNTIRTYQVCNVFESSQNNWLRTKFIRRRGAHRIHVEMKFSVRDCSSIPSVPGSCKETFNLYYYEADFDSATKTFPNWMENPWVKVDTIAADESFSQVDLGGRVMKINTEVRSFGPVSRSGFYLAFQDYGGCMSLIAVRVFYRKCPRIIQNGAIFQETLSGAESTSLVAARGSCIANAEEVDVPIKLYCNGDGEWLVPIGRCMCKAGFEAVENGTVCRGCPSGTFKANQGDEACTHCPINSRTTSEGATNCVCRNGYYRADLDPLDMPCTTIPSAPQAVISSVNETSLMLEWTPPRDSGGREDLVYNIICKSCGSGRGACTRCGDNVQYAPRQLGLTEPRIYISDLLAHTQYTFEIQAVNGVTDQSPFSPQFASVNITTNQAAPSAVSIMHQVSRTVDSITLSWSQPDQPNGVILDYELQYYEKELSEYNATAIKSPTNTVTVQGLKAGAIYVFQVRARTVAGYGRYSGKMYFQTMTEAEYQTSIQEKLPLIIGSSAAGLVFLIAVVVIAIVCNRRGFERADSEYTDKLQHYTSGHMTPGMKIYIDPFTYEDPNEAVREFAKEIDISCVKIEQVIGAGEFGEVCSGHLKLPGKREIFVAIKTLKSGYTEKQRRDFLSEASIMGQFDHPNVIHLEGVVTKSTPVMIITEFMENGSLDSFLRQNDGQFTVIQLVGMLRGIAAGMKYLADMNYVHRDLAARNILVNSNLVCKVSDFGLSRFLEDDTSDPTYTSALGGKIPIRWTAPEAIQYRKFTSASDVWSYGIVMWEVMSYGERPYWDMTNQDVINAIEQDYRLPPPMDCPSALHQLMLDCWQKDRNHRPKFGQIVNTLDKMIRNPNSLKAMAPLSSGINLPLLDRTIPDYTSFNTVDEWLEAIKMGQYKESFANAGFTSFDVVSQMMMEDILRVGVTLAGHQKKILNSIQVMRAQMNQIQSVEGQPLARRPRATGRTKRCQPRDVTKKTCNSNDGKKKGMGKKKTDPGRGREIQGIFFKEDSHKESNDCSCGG
As to conditions: at 0.1 µM.

Chain of Epidermal growth factor receptor (Homo sapiens) (P00533 whole entry): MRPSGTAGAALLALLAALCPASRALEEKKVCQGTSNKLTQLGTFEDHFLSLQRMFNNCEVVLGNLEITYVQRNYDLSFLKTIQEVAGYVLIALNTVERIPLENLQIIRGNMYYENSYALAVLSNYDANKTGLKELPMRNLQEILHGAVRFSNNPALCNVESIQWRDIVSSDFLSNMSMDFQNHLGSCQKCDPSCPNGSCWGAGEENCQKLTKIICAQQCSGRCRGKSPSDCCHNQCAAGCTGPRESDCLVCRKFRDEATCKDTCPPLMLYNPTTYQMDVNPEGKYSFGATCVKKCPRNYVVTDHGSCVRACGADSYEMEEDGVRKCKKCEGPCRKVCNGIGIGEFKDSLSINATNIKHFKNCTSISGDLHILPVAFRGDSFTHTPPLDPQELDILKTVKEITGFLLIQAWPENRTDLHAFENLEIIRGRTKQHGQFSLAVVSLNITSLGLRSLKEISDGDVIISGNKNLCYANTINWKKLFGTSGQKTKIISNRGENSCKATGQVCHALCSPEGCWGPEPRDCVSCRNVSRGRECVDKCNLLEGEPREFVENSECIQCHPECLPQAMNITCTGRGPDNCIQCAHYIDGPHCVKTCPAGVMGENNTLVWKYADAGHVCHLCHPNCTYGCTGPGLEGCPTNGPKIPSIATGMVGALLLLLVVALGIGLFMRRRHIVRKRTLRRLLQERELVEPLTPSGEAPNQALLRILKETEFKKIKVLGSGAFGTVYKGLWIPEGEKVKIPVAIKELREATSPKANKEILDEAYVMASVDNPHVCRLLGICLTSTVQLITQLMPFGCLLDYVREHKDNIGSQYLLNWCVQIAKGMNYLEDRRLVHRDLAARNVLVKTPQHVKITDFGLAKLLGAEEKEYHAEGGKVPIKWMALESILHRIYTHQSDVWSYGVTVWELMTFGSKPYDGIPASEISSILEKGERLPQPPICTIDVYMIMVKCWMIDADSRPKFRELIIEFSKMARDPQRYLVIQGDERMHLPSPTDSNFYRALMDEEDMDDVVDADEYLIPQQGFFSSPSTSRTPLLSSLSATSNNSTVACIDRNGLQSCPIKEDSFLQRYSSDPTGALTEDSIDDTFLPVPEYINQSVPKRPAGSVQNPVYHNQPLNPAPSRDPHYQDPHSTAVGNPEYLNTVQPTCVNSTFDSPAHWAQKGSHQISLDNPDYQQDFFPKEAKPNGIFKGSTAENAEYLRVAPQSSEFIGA
Chain of Epidermal growth factor receptor (Homo sapiens), P00533 [L861Q] (P00533 whole entry L861Q): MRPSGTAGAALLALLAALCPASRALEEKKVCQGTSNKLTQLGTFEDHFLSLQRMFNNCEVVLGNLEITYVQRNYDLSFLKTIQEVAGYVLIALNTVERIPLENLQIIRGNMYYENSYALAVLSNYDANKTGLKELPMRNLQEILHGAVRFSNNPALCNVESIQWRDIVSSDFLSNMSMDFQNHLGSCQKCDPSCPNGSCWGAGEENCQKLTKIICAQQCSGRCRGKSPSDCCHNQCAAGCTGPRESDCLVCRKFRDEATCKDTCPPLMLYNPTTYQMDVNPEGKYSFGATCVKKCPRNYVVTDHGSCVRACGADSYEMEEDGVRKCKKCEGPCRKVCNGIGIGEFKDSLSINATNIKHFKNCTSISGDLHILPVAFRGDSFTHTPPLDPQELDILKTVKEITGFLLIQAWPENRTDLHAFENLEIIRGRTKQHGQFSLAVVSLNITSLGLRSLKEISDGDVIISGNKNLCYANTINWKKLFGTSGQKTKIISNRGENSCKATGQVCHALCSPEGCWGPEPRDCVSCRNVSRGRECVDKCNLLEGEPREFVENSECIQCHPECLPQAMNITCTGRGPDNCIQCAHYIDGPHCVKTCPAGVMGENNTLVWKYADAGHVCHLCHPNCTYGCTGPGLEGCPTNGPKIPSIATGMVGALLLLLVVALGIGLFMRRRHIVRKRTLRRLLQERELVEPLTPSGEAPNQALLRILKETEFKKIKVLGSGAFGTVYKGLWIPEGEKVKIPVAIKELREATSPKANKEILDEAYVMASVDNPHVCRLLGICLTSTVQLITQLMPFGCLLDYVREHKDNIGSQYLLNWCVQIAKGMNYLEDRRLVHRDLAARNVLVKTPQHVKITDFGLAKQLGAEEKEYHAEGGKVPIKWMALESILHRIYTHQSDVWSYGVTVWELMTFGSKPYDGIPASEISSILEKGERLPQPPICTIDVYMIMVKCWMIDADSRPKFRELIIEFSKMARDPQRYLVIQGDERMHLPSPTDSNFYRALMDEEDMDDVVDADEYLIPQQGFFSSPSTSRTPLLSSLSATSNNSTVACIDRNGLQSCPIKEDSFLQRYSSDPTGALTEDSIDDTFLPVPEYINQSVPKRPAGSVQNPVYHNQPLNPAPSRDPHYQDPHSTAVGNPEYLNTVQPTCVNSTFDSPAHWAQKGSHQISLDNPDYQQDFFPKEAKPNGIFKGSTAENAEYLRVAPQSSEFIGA
Chain of Tyrosine-protein kinase CSK (Homo sapiens) (P41240 2-450 limits assumed): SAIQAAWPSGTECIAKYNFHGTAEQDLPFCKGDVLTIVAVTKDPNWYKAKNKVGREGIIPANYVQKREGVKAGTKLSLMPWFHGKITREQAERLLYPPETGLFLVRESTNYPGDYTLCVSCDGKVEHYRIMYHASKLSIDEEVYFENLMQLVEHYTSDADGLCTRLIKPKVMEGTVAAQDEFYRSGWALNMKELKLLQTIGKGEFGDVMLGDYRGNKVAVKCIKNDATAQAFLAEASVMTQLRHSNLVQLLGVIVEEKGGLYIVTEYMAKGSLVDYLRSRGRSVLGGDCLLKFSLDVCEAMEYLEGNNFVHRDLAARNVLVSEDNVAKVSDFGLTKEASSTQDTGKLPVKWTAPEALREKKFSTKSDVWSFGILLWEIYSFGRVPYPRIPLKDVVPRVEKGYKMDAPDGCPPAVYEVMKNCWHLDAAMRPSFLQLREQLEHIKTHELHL

Broadly, the inhibition is the drop in the measured response relative to a control, in per cent. As for `COC(=O)Nc1nc2cc(Oc3ccc(NC(=O)Nc4ccccc4)cc3)ccc2[nH]1`, the inhibition is 1.41% in experiment [1]; 77.2% in [2]; 81.4% in experiment [3]; 0.9% in [4]; -0.33% in [5]; 0.78% in experiment [6]. Also, the inhibition in experiment [7] was 4.35%; in experiment [8], 1.19%; in experiment [9], 1.08%; in [10] it was -1.39%; in experiment [11], 2.64%; in experiment [12], -2.44%. Also, the inhibition in experiment [13] was 2.14%; in [14], 2.42%; in experiment [15], 3.37%; in experiment [16], 4.93%; in [17] it was 1.33%; in [18] it was 8.86%. Further, the inhibition in experiment [19] was 11.2%; in experiment [20] it was 5.01%.
Regarding `CCn1c(-c2nonc2N)nc2cncc(C(=O)NCCNC)c21`, the inhibition in [1] is 4.95%; in [2], 1.54%; in [3] it was 2.38%; in experiment [4], 0.28%; in experiment [5], 5.41%; in experiment [6], 4.66%. In addition, the inhibition in [7] is 6.79%; in experiment [8] it was 4.01%; in experiment [9], 2.21%; in [10], 2.41%; in [11] it was 4.6%; in experiment [12], 1.4%. Also, the inhibition in experiment [13] was 5.19%; in experiment [14], 0.81%; in experiment [15], -0.9%; in experiment [16], 1.15%; in [17] it was 5.09%; in experiment [18], 7.32%. Besides, the inhibition in [19] stood at 10.1%; in experiment [20] it was 12.1%.
With `Nc1nonc1-c1nc2cnccc2n1C1CC1`, the inhibition was 2.08% and 1.45% in experiment [1]; 1.46% and 1.25% in experiment [2]; 2.24% and 0.96% in experiment [3]; 1.3% and -3.46% in [4]; 4.4% and -3.77% in experiment [5]; 1.41% and 2.54% in experiment [6]. Moreover, the inhibition in [7] is 0.67% and 3.32%; in experiment [8] it was 4% and 2.76%; in [9] it was -0.36% and -1.27%; in experiment [10] it was 1.58% and 0.88%; in [11], 0.41% and 1.8%; in experiment [12], 0.14% and 3.74%. Further, the inhibition was 5.5% and 7.11% in experiment [13]; 1.3% and -6.99% in experiment [14]; 0.04% and -7.28% in [15]; 3.71% and -1.91% in [16]; 3.7% and -1.81% in experiment [17]; 6.99% and 5.79% in experiment [18]. In addition, the inhibition was 5.96% and 2.69% in experiment [19]; 10.5% and 2.91% in experiment [20].
For the compound `c1cnn2ncc(-c3ccnc(NCCCN4CCOCC4)n3)c2c1`, the inhibition in [1] is 1.9%; in [2], 2.03%; in experiment [3], 1.44%; in [4], -0.42%; in experiment [5], 0.23%; in experiment [6] it was 3.41%. Further, the inhibition in experiment [7] was 1.28%; in experiment [8], 1.28%; in [9], 0.79%; in experiment [10] it was 0.73%; in [11], 1.66%; in [12] it was -1.49%. For the same compound, the inhibition in experiment [13] was 0.81%; in [14] it was -0.74%; in [15] it was -1.53%; in [16], 2.9%; in experiment [17], 6.16%; in experiment [18] it was 10%. For the same compound, the inhibition in experiment [19] came out at 5.87%; in experiment [20], 6.81%.
On to `CNC(=O)c1sc(-n2cnc3cc(OC)c(OC)cc32)cc1OCc1ccccc1C(F)(F)F`, for which the inhibition in [1] is 7.18%; in experiment [2], 2.3%; in experiment [3], 2.7%; in [4], -0.83%; in experiment [5], 2.09%; in [6], 0.74%. The inhibition in experiment [7] was -0.13%; in experiment [8] it was 1.16%; in experiment [9] it was 1.23%; in experiment [10], 0.64%; in experiment [11], 0.02%; in experiment [12], 0.49%. In addition, the inhibition turned out to be 1.43% in experiment [13]; 2.6% in experiment [14]; 2.61% in experiment [15]; 3.26% in [16]; 7.45% in experiment [17]; 7.55% in [18]. Further, the inhibition in experiment [19] worked out at 13.2%; in experiment [20], 5.44%.
Turning to `CN1CCN(Cc2ccc(-c3cc4ncnc(Nc5ccc(OCc6cccc(F)c6)c(Cl)c5)c4s3)o2)CC1`, the inhibition in [1] is 12.6% and 17.7%; in experiment [2] it was 1.16% and 0.39%; in experiment [3], 1.23% and -0.86%; in experiment [14], -2.36% and 1.48%; in experiment [15], -2.73% and 2.15%; in experiment [16], 2.75% and 5.84%. For the same compound, the inhibition was 2.47% and 3.64% in experiment [17]; 4.95% and 10.4% in experiment [18]; 6.16% and 11.9% in experiment [19]; 5.13% and 6.55% in experiment [20].
Regarding `O=C1Nc2ccccc2/C1=C1\CCc2cc(O)ccc21`, the inhibition worked out at 4.47% in experiment [1]; 2.06% in experiment [2]; 3.76% in [3]; 0.24% in experiment [4]; 1.05% in experiment [5]; 1.94% in experiment [6]. Besides, the inhibition is 2.87% in [7]; 2.16% in experiment [8]; -0.57% in experiment [9]; 1.76% in experiment [10]; 2.73% in [11]; 1.8% in experiment [12]. The inhibition came out at 4.76% in experiment [13]; 2.66% in experiment [14]; 2% in [15]; 6.06% in experiment [16]; 4.39% in [17]; 7.97% in [18]. Besides, the inhibition in [19] was found to be 3.3%; in experiment [20], 3.53%.
